Assay [1] deals with Tyrosine-protein kinase SYK (Homo sapiens) (UniProt P43405). To be noted: at 10 µM.
Assay [2] has as its target T1, Mitogen-activated protein kinase kinase kinase 7 (Homo sapiens) (UniProt O43318).
T1 sequence (whole entry): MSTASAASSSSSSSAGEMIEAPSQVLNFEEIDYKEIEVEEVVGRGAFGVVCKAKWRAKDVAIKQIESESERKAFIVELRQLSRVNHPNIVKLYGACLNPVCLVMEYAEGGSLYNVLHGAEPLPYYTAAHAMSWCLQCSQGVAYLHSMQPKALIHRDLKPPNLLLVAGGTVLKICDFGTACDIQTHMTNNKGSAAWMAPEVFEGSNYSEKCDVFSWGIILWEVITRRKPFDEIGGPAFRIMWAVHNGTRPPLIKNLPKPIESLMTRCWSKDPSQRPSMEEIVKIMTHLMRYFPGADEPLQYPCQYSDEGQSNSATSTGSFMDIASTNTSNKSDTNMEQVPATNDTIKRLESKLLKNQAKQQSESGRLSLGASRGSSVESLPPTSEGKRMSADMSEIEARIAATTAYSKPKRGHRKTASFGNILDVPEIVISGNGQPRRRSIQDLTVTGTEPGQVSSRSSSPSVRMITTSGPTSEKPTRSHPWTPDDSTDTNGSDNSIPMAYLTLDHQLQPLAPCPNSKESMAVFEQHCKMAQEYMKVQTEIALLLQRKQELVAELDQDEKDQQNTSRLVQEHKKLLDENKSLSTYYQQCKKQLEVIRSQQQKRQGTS
The note with it: at 1 µM.

For assay [3], the target named is T1, Mitogen-activated protein kinase kinase kinase 7 (Homo sapiens). The note with it: at 10 µM.
The target of assay [4] is T2, Serine/threonine-protein kinase TAO1 (Homo sapiens) (UniProt Q7L7X3).
T2 sequence (whole entry): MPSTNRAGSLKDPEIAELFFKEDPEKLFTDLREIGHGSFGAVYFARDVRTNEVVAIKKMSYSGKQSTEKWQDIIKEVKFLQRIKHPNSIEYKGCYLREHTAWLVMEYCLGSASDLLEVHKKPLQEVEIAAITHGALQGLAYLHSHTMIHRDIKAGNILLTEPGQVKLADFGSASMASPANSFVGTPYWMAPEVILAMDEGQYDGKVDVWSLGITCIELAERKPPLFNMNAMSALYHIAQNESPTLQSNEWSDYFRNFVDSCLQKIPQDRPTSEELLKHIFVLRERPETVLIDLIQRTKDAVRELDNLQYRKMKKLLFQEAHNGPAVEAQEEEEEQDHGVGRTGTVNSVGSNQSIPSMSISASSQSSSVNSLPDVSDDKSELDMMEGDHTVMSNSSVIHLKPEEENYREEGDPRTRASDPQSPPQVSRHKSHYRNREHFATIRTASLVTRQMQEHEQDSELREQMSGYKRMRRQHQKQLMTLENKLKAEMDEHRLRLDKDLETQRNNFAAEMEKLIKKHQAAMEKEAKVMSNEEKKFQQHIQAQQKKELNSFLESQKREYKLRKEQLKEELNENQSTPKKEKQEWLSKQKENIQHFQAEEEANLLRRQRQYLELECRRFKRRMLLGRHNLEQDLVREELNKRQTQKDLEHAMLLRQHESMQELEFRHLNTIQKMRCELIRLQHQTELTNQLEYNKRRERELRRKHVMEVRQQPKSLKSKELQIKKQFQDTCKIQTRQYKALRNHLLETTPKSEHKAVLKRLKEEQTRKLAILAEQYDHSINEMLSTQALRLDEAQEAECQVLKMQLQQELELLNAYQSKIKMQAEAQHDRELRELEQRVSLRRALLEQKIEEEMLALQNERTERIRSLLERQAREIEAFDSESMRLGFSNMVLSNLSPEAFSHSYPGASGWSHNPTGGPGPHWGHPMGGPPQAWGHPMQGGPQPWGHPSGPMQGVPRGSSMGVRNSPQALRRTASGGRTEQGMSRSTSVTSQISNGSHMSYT
The note with it: at 10 µM.

Assay [5] addresses T3, Serine/threonine-protein kinase TAO2 (Homo sapiens) (UniProt Q9UL54).
T3 sequence (whole entry): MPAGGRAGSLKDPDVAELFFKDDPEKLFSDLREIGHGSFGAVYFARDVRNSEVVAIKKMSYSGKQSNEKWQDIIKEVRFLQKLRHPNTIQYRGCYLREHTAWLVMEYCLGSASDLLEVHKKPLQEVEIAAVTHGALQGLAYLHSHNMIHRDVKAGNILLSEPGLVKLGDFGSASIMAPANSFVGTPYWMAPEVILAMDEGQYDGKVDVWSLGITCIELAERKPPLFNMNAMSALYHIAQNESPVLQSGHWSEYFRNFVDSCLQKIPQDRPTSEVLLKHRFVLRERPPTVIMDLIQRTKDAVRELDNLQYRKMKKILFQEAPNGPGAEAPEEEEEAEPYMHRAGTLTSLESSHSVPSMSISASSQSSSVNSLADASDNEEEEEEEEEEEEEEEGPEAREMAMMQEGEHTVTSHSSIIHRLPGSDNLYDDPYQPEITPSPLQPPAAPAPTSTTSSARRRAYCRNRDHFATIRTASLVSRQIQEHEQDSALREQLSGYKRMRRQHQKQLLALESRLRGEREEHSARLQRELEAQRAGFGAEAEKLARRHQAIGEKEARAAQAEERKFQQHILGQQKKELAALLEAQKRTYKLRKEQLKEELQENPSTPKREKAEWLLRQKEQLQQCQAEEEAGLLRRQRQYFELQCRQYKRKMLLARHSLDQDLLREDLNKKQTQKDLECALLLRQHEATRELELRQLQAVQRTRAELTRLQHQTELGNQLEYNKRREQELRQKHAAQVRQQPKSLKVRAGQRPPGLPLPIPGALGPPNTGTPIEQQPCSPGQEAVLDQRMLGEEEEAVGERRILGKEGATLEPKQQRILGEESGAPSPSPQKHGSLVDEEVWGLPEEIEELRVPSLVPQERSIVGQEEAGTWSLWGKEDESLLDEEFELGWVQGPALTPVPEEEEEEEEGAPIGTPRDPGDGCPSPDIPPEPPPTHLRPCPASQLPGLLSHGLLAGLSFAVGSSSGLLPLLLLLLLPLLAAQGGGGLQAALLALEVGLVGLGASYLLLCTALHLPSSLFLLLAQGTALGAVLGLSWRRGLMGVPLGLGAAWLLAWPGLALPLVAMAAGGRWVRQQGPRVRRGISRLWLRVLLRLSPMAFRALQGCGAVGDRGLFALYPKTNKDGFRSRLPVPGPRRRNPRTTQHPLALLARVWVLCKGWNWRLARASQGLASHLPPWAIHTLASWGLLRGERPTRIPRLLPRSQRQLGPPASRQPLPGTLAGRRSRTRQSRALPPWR
To be noted: at 1 µM.

Assay [6] addresses T3, Serine/threonine-protein kinase TAO2 (Homo sapiens). To be noted: at 10 µM.
The target in assay [7] is T4, Serine/threonine-protein kinase TAO3 (Homo sapiens) (UniProt Q9H2K8).
T4 sequence (whole entry): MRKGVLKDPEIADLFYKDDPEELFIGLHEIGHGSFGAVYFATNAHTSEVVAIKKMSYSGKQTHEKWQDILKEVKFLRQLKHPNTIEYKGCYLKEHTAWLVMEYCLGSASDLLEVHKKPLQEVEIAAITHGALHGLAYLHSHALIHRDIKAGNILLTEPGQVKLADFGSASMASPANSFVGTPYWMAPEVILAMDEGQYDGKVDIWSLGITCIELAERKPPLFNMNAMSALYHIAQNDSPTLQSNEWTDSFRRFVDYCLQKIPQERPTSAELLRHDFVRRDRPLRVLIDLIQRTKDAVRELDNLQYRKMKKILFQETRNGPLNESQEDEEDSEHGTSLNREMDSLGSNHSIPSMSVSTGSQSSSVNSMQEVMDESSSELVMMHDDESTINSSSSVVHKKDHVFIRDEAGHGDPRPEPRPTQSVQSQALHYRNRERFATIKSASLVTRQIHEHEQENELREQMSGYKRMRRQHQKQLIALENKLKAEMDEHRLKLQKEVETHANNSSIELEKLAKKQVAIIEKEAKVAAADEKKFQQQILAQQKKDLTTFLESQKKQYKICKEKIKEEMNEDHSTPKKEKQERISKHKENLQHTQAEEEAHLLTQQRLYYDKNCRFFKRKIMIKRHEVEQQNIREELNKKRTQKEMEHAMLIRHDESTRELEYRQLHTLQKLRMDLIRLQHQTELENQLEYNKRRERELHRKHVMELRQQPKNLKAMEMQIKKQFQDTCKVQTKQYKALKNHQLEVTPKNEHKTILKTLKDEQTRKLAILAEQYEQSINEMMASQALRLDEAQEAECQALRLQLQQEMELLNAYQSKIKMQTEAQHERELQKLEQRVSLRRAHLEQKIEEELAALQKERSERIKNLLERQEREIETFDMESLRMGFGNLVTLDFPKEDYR
To be noted: at 1 µM.

Assay [8] has as its target T4, Serine/threonine-protein kinase TAO3 (Homo sapiens). To be noted: at 10 µM.

Drawing on ChEMBL document CHEMBL2218924, “A broad activity screen in support of a chemogenomic map for kinase signalling research and drug discovery” (Biochem J, 2013), this text covers residual activity for one compound.

In the case of `COc1cc2ncnc(Nc3ccc(NC(=O)c4ccccc4)cc3)c2cc1OC`, the residual activity came to 88% in assay [1]; 107% in assay [2]; 96% in assay [3]; 94% in assay [4]; 98% in assay [5]; 83% in assay [6]. For the same compound, the values for the residual activity in assay [7] and in assay [8] were 102% and 84%, respectively.
